The values that follow come from PubChem BioAssay AID1347416 (National Center for Advancing Translational Sciences (NCATS), 2020).

Hit rate of the full screen: of about 4,100 compounds, about 1,600 (39%) were called active. Not shown: some 25% with an inconclusive outcome. The call rests on the fitted dose curve; in most records, active means well fitted inhibition curve with a large enough effect; inconclusive means small, poorly fitted or top-dose-only effect; inactive means no such curve, though single readings can be large or run the other way. The list shows a part of the results. Entries that show only a call come without a potency.
Potency means the concentration at half of the fitted maximal effect.

The experiment can be described thus: qHTS Validation assay for Inhibitors of Plasmodium falciparum Dd2 growth in vitro. Further: nearly all actives have a fitted effect of over 70% in size. As to conditions: P. falciparum Dd2 in RBCs, SYBR Green growth, 72 h; series mostly up to 28.7 µM. An outline of the steps:
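P. falciparum Dd2-infected red blood cells (2.5% hematocrit, 0.3% parasitemia) grown 72 h at 37 °C under 5% O2 with compounds in a titration, 29 uM to 0.5 nM final. Growth read as SYBR Green-1 fluorescence after ~16 h lysis; artesunate 300 nM as positive control.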
Consider `O=C(NCCc1c[nH]c2ccccc12)c1c(OCC2CC2)cc(=O)n2c1CCOCC2`, for which the Potency entry is “inactive”. With `CCOC(=O)N1CCN(c2nc3ccccn3c(=O)c2C=O)CC1`, the Potency result was “inactive”. In the case of `CCOC(=O)c1c(C)n(-c2ccc(F)cc2)c2ccc(O)cc12` it was 6.68 µM (active). `CCOc1ccc(NC(=O)c2nnn3cc(C)[nH]c(=O)c23)cc1`: the Potency is 10.6 µM (active).

For `c1ccc([C@H]2CN3CCSC3=N2)cc1`, the Potency entry is “inactive”. The same measure for `O=C(NCc1cc(F)ccc1F)C1CCN(c2cn[nH]c(=O)c2)C1` (stereo not given): “inactive”; for `COC(=O)c1ccc(NC(=O)Nc2cccc(F)c2)cc1`: “inactive”. The same measure for `COCc1nc(C2CC(NC(=O)c3cc(-c4ccsc4)n[nH]3)C2)cc(=O)[nH]1` (stereo not given): “inactive”; for `CN(C)CCNC(=O)c1cc(-c2ccccc2F)cc2c1OCCN2Cc1cccnc1`: 6.85 µM (active). In the case of `COc1cccc(C(NC(C)=O)c2ccc3cccnc3c2O)c1` (stereo not given) it was 4.22 µM (active); in that of `CCn1nccc1C(=O)N1CCCC(n2cc(-c3nc(-c4ccccc4)no3)nn2)C1` (stereo not given), “inactive”; in that of `O=C(Nc1ccc2c(N3CCCC3)ncnc2c1)c1cccc(Br)c1`, 0.668 µM (active). Take `O=C(Nc1ccc(Br)cc1F)c1cc(S(=O)(=O)NC2CCCC2)ccc1F`: the Potency result was “inactive”. Take `CCC(C)NC(=O)C1CCC(CNS(=O)(=O)c2cccc3nsnc23)CC1` (stereo not given): the Potency entry was “inactive”.

For `CCOC(=O)c1ccccc1NC(=O)c1cn(CC(C)C)c(=O)c2cc(OC)c(OC)cc12`, the Potency was 8.41 µM (active). In the case of `Cc1ccc(C2Cn3nnc(-c4noc(-c5nn(C)c6ccccc56)n4)c3CO2)cc1` (stereo not given) it was “inactive”; in that of `Cn1c2ccc(F)cc2c2nnc(SCCN3CCCCC3)nc21`, 15 µM (active); in that of `COc1ccc(-n2nc3ccc(N)cc3n2)cc1Cl`, “inactive”. The same measure for `O=C1Nc2ccccc2CN(CC2CC2)C12CCNCC2`: “inactive”; for `Cc1ccc(NC(=O)c2c(C)oc3ccc(O)c(CN(C)Cc4ccccc4)c23)c(C)c1`: 5.96 µM (active); for `O=C(OCc1ccccc1)N1CCC2(CC1)C(=NC1CCCCC1)NC(=O)N2c1cccnc1`: “inactive”. The same measure for `CCOc1ccccc1C(=O)N1CCN(c2cc(-c3ccc(OC)cc3)[nH]n2)CC1`: “inactive”; for `CCCCCCSc1ccc([C@H]2N[C@@](Cc3ccccc3)(C(=O)OC)[C@H]3C(=O)N(CC)C(=O)[C@@H]23)cc1`: 3.35 µM (active); for `COc1cc2nc(N3CCN(c4cc(C)ccc4C)CC3)nc(N)c2cc1OC`: 6.68 µM (active). In the case of `CC(C)c1noc(-c2cccn3c(CNC(=O)c4ccc(F)cc4Cl)nnc23)n1`, the Potency result was “inactive”. The same measure for `COc1cc2c(cc1O)CC[n+]1cc3c(OC)c(OC)ccc3cc1-2`: 7.5 µM (active). For the molecule `COc1ccc(Nc2ccccc2NC(=O)c2ccccc2Br)cc1`, the Potency is 5.96 µM (active). In the case of `O=C1CO[C@H]2CCN(Cc3ccc(O)cc3)CC[C@@H]2N1c1ccccc1` it was “inactive”; in that of `O=c1[nH]c(C2CCN(S(=O)(=O)c3ccc4c(c3)OCCO4)CC2)nc2c1nnn2Cc1ccc(F)cc1`, 8.41 µM (active). The same measure for `Cc1nc(-c2ccccc2)n(CC(=O)Nc2ccc(Cl)cc2)c(=O)c1CCO`: 16.8 µM (active); for `CCCCNc1nc2sc3c(c2c(=O)n1-c1cccc(Cl)c1)CCN(C)C3`: 9.44 µM (active). In the case of `CNC(=O)[C@@H]1C[C@@H](n2cc(CN(C)C(=O)c3cc(F)ccc3Cl)nn2)CN1`, the Potency result is “inactive”. In the case of `COc1cc(OC)c(NC(=O)n2ncc3cc(Cl)ccc32)cc1Cl` it was “inactive”; in that of `O=C(Nc1nc2ccccc2n1Cc1ccccc1)c1ccc(COc2ccccc2[N+](=O)[O-])o1`, 16.8 µM (active).

Turning to `Cc1cc(C)n(Cc2ccc(C(=O)N3CCC(c4noc(-c5cccnc5)n4)C3)o2)n1` (stereo not given), the Potency result is “inactive”. The same measure for `CCOc1ccc(CCNC(=O)c2ccc3c(c2)N(Cc2ccccc2F)C(=O)c2ccccc2S3=O)cc1OCC` (stereo not given): 10.6 µM (active); for `Clc1ccc2c(N3CCCC3)ccnc2c1`: 3.76 µM (active). The same measure for `CCOC(=O)c1cccc(NC(=O)Cn2ncc3c4ccccc4n(Cc4ccccc4)c3c2=O)c1`: “inactive”.

Turning to `CCCCOc1cccc(C(=O)N(Cc2ccc(Br)o2)C2CCS(=O)(=O)C2)c1` (stereo not given), the Potency result was “inactive”.

Turning to `CCCCN(CCCC)CC(O)Cn1cc(/C=C/C(=O)c2ccccc2)c2ccccc21` (stereo not given), the Potency is 1.68 µM (active). The same measure for `Cc1cccc(CC(=O)N2CCCC(n3cc(-c4nc(-c5ccccc5)no4)nn3)C2)c1` (stereo not given): “inactive”; for `CC(C)Oc1ccc(C(CCNCc2ccc(O)cc2)c2ccccc2)cc1` (stereo not given): 0.668 µM (active). In the case of `CCOC(=O)N1CCN(C(=O)c2ccccc2-c2ccccc2)CC1` it was “inactive”; in that of `CN1CCN(c2ccc(Nc3ccnc4cc(Cl)ccc34)cc2)CC1`, 0.188 µM (active); in that of `Cc1cc(=O)n(CC(=O)Nc2ccc(C)c(F)c2)c(N2CCc3ccccc3C2)n1`, “inactive”. For `Cc1cccc(OCC(=O)NC2CCN(C(=O)c3cc4c(=O)[nH]c(C)cn4n3)CC2)c1`, the Potency result was “inactive”. `CCOC(=O)c1c(CN2CCN(c3ccccc3)CC2)oc2cc(Br)c(O)cc12`: the Potency is 1.88 µM (active). Consider `COc1ccc2cc1Nc1ccc(cc1)C[C@H](NCc1cccc(C(=O)O)c1)C(=O)N(C)[C@H](C(=O)Nc1ccccc1OCc1ccccc1)C2`, for which the Potency was 4.73 µM (active). In the case of `CCOc1cc(C2c3c(-c4ccccc4O)n[nH]c3C(=O)N2Cc2cccnc2)ccc1O` (stereo not given) it was “inactive”; in that of `CC(NC(=O)Cc1cccc(F)c1)C(=O)N1CCN(c2ccccn2)CC1` (stereo not given), “inactive”; in that of `CCn1cc(CN2CCCC23CCN(c2cc(C)nc4ccccc24)CC3)c(C)n1`, 4.22 µM (active).

`CCC(C)NC(=O)CSc1nc2cc3c(cc2c(=O)n1CCCC(=O)NCc1ccc2c(c1)OCO2)OCO3` (stereo not given): the Potency entry is “inactive”. In the case of `O=S(=O)(c1ccc2ccccc2c1)N1CCN(C(=S)Nc2ccc(F)c(Cl)c2)CC1` it was 1.06 µM (active). In the case of `Cc1ccc(OCc2nc(C3CN(C(=O)c4ccc5nc[nH]c5c4)C3)no2)cc1` it was “inactive”; in that of `CCOc1ccccc1C(=O)N1CCN(C2CCN(C)C2=O)CC1` (stereo not given), “inactive”; in that of `COc1ccc(C(CCN2CCN(c3ccccc3)CC2)c2c(O)cc(OC)cc2OC)cc1` (stereo not given), 0.944 µM (active). On to `Cc1cc(=O)n(C(C)C(=O)NCc2ccccc2Cl)c2c1c(C)nn2-c1ccccc1` (stereo not given), for which the Potency entry is “inactive”. Take `COc1ccc(C2c3[nH]c4ccccc4c3C[C@H]3C(=O)N(C4CCN(Cc5ccccc5)CC4)CC(=O)N23)c(OC)c1` (stereo not given in full): the Potency is 2.37 µM (active). In the case of `CN1CCN(c2cc(=O)c3ccnc(N4CCOCC4)c3o2)CC1` it was “inactive”; in that of `COc1ccc(C2CC(c3cccs3)=NN2C(=O)c2ccc(Br)o2)cc1` (stereo not given), 5.31 µM (active).
